What was measured:
Assay in all cases: DAPPL (digital affinity profiling via proximity ligation, sequencing); 10 mM Tris-HCl pH 7.5, 50 mM NaCl, 1 mM DTT, 4% glycerol, room temperature, 30 min; GST-TFs on glutathione beads, 16-mer random dsDNA library, 0.1% formaldehyde crosslink after washing; high values mean tight binding
Conditions in all cases: protein: recombinant; tags: N-terminal GST; dsDNA, one strand shown
[1] = biological target: T1, FLI1 (Homo sapiens, UniProt Q01543 1-452)
T1 sequence: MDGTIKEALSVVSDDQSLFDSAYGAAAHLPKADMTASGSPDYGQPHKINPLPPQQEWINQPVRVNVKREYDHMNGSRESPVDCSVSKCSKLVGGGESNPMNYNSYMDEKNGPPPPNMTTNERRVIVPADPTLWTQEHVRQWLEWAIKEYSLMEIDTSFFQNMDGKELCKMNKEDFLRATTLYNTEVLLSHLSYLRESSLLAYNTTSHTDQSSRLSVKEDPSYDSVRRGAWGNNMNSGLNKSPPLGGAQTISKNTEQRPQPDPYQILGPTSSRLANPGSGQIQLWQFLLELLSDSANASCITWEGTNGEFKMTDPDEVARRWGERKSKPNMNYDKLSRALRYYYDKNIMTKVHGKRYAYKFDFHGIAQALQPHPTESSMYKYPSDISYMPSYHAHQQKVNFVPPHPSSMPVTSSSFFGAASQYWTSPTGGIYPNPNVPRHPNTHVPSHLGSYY
Procedure, shortened: (§1)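 Human transcription factors were made in yeast as GST fusions, captured on glutathione beads and barcoded with DNA. With a tag-only sample included, the pool was incubated with 200 nmole of a random double-stranded 16-mer DNA library in Tris/NaCl/DTT/glycerol buffer at room temperature for 30 min, then crosslinked with 0.1% formaldehyde after washing, ligated by proximity, amplified and sequenced. For binding signal, each hexamer's read frequency for a factor is divided by its frequency for the tag-only sample.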

[2] = biological target: T2, ELK1 (Homo sapiens, UniProt P19419 1-428)
T2 sequence: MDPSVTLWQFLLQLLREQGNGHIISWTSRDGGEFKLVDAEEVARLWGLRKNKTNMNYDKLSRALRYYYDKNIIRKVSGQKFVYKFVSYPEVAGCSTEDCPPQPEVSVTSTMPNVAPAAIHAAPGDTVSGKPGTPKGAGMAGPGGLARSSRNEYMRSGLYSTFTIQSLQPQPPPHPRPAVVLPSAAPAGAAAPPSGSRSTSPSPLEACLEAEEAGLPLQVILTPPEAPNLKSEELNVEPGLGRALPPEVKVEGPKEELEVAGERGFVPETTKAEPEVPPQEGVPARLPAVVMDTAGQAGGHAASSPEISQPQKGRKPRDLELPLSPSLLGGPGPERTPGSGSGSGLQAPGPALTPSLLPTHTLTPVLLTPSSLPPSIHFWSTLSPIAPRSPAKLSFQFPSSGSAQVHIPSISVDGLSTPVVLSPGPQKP
Procedure, shortened: as §1

[3] = biological target: T3, GABPA (Homo sapiens, UniProt Q06546 1-454)
T3 sequence: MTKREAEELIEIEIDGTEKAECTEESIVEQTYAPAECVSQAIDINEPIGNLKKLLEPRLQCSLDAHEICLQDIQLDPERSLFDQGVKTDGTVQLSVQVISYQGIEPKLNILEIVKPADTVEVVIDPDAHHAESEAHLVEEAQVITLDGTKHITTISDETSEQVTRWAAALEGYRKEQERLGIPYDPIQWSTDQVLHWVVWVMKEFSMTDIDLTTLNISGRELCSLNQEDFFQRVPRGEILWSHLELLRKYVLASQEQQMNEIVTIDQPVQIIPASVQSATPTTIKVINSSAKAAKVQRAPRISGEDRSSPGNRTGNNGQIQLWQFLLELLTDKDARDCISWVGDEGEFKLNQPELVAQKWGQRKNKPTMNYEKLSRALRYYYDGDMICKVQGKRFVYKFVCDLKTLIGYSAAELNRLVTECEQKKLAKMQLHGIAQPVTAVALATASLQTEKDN
Procedure, shortened: as §1

[4] = biological target: ELF1 (Homo sapiens, UniProt P32519 1-619)
ELF1, sequence (P32519 whole entry): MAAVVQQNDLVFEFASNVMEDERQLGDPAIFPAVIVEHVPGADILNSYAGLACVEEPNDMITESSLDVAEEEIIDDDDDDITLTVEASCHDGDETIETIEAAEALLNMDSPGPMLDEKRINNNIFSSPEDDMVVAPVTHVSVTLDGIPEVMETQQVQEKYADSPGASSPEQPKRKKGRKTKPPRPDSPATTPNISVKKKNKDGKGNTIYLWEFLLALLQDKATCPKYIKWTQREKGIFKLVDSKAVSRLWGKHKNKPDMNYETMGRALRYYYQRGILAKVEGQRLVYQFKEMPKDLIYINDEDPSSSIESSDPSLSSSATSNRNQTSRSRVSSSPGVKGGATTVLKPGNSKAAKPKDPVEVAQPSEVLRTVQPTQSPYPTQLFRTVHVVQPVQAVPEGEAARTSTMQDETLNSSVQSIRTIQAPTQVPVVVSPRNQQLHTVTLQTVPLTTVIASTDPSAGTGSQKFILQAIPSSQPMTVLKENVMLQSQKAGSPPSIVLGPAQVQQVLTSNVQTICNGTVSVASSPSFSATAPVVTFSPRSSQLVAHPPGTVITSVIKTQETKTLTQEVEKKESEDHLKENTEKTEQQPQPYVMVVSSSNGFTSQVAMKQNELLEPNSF
Procedure, shortened: as §1

[5] = biological target: T4, EHF (Homo sapiens, UniProt Q9NZC4 1-300)
T4 sequence: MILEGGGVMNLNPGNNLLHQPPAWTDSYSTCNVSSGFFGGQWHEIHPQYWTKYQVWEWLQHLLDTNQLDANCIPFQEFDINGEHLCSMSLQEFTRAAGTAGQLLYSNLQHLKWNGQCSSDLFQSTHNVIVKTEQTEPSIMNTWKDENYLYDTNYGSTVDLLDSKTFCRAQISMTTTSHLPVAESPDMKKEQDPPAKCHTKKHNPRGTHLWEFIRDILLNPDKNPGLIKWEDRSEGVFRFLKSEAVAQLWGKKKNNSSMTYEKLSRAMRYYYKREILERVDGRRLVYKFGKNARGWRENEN
Procedure, shortened: as §1

[6] = biological target: SPI1 (Homo sapiens, UniProt P17947 1-270)
Procedure, shortened: as §1

[7] = biological target: SPIB (Homo sapiens, UniProt Q01892 1-262)
SPIB, sequence (Q01892 whole entry): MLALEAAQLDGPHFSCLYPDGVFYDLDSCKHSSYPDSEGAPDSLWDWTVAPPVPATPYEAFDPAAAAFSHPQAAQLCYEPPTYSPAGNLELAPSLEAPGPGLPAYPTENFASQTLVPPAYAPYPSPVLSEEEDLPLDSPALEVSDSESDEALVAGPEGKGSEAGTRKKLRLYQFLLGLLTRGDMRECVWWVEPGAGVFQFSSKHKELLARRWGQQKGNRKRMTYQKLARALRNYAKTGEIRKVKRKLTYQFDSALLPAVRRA
Procedure, shortened: as §1

[8] = biological target: T5, FEV (Homo sapiens, UniProt Q99581 1-238)
T5 sequence: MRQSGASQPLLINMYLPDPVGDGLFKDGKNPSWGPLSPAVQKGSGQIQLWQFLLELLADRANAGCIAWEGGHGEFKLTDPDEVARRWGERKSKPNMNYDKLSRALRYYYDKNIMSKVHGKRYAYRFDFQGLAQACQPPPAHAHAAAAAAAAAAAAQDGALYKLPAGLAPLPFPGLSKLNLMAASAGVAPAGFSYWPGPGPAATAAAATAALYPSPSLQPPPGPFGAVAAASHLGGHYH
Procedure, shortened: as §1

[9] = biological target: ETV5 (Homo sapiens, UniProt P41161 1-510)
ETV5, sequence (P41161 whole entry): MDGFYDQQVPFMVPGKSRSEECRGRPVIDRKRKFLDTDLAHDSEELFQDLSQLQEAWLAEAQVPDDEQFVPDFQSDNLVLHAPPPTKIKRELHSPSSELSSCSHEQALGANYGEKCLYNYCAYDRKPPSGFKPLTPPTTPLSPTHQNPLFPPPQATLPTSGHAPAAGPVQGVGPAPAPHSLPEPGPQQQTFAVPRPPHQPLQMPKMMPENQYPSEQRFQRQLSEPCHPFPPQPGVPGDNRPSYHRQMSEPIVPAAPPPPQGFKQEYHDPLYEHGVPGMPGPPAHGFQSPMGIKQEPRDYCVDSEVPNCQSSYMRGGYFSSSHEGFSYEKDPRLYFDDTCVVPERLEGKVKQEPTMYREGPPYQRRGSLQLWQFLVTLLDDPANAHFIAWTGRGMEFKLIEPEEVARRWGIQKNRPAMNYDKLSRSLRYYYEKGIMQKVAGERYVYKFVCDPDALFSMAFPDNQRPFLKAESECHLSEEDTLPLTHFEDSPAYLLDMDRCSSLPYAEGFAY
Procedure, shortened: as §1

[10] = biological target: T6, SPIC (Homo sapiens, UniProt Q8N5J4 1-248)
T6 sequence: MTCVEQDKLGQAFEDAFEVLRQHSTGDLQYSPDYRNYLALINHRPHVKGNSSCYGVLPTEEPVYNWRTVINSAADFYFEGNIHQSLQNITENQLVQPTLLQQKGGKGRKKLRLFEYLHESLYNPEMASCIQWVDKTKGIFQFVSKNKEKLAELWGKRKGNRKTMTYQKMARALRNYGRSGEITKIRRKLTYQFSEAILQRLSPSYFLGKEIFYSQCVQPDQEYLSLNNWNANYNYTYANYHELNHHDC
Procedure, shortened: as §1

[11] = biological target: ELF4 (Homo sapiens, UniProt Q99607 1-663)
ELF4, sequence (Q99607 whole entry): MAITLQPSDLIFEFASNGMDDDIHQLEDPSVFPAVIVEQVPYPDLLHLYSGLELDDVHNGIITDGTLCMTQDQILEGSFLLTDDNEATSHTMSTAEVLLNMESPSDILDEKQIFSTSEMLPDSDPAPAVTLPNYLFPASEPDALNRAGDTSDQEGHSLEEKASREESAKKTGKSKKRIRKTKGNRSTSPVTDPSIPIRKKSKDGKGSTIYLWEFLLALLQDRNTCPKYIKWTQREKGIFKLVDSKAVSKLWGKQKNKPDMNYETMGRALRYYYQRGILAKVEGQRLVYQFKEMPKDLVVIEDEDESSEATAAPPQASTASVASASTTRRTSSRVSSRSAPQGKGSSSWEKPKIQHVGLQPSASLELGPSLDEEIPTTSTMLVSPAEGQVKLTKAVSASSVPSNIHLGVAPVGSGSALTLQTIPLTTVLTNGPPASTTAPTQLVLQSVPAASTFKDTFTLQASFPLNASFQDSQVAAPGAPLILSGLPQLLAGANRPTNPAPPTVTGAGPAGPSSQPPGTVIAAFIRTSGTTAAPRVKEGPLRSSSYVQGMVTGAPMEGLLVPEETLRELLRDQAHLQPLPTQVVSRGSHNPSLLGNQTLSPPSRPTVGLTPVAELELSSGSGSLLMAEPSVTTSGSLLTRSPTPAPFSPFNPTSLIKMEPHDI
Procedure, shortened: as §1

[12] = biological target: T7, ELK4 (Homo sapiens, UniProt P28324-2 1-405)
T7 sequence: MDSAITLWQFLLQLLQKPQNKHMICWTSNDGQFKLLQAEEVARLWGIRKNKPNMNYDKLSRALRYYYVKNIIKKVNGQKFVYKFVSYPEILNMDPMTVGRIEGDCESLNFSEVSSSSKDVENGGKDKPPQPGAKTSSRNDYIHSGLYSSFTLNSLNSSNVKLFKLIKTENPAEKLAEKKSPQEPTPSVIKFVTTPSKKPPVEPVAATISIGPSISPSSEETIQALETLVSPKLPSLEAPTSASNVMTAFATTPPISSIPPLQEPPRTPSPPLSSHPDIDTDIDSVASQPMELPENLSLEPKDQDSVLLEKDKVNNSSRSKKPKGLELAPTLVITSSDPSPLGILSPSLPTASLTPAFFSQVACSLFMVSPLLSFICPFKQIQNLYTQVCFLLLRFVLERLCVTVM
Procedure, shortened: as §1

[13] = biological target: T8, ETV2 (Homo sapiens, UniProt O00321 1-342)
T8 sequence: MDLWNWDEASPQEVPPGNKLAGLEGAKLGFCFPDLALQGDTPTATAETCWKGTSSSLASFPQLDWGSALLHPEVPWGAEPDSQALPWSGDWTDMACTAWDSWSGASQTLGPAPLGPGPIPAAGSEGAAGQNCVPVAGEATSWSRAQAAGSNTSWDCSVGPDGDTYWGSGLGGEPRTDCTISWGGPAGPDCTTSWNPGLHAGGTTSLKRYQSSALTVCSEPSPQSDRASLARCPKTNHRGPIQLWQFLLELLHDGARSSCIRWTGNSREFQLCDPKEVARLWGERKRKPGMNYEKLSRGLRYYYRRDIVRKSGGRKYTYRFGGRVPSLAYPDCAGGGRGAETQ
Procedure, shortened: as §1

[14] = biological target: T9, ELF3 (Homo sapiens, UniProt P78545 1-371)
T9 sequence: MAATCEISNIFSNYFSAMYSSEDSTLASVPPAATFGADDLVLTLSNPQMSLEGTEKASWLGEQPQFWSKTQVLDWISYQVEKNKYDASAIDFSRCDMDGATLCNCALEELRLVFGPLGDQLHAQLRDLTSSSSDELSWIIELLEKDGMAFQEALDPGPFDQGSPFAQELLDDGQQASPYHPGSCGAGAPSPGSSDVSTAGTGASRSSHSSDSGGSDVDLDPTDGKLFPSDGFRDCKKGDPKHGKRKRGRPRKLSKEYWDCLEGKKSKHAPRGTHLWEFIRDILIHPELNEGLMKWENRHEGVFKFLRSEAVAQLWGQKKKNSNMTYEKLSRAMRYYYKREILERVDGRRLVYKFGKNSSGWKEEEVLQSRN
Procedure, shortened: as §1

[15] = biological target: ETV1 (Homo sapiens, UniProt P50549 1-477)
ETV1, sequence (P50549 whole entry): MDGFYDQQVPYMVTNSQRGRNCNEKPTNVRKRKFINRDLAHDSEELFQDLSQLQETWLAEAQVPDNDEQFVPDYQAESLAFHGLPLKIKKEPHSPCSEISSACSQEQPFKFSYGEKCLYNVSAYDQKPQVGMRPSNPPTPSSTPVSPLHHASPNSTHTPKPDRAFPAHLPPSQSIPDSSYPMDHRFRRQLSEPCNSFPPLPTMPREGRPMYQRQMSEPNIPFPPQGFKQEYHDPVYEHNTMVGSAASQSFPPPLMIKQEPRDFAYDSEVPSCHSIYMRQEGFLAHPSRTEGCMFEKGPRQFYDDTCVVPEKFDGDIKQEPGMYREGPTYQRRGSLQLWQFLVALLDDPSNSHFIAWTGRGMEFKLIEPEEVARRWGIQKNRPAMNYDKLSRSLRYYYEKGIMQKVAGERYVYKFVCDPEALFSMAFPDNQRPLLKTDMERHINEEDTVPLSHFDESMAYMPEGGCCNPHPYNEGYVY
Procedure, shortened: as §1

[16] = biological target: T10, ERG (Homo sapiens, UniProt P11308 1-479)
T10 sequence: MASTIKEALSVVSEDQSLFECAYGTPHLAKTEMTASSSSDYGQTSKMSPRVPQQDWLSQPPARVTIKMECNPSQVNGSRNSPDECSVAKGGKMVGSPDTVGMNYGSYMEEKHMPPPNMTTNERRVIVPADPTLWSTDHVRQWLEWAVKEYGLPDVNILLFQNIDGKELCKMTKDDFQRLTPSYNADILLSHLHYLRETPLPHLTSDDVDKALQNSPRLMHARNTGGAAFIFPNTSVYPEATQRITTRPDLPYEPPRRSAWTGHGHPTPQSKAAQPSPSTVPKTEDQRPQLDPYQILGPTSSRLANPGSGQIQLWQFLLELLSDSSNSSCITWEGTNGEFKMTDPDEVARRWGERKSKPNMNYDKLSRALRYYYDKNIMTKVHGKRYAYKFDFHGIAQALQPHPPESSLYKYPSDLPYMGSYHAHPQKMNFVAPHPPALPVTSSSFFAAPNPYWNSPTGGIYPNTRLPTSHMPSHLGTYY
Procedure, shortened: as §1

[17] = biological target: T11, ELK3 (Homo sapiens, UniProt P41970 1-407)
T11 sequence: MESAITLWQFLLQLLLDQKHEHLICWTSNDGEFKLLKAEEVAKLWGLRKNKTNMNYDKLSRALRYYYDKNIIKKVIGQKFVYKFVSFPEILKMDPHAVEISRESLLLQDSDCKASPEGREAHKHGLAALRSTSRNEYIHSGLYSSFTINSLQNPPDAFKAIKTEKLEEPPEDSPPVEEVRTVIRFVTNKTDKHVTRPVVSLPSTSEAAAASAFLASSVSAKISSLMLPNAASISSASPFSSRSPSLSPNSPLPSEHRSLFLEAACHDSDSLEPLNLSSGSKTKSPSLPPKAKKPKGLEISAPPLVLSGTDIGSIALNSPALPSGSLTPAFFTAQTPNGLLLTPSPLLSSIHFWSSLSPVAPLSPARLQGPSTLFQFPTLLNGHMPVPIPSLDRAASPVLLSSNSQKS
Procedure, shortened: as §1

Sequence	binding signal [1]	binding signal [2]	binding signal [3]	binding signal [4]	binding signal [5]	binding signal [6]	binding signal [7]	binding signal [8]	binding signal [9]	binding signal [10]	binding signal [11]	binding signal [12]	binding signal [13]	binding signal [14]	binding signal [15]	binding signal [16]	binding signal [17]
CTATGT	1.11 fold enrichment (6-mer frequency, TF over GST control)	1.11 fold enrichment (6-mer frequency, TF over GST control)	1.22 fold enrichment (6-mer frequency, TF over GST control)	1.09 fold enrichment (6-mer frequency, TF over GST control)	1.03 fold enrichment (6-mer frequency, TF over GST control)	1.04 fold enrichment (6-mer frequency, TF over GST control)	1.15 fold enrichment (6-mer frequency, TF over GST control)	1.09 fold enrichment (6-mer frequency, TF over GST control)	1.01 fold enrichment (6-mer frequency, TF over GST control)	1.01 fold enrichment (6-mer frequency, TF over GST control)	1.18 fold enrichment (6-mer frequency, TF over GST control)	1.15 fold enrichment (6-mer frequency, TF over GST control)	1.14 fold enrichment (6-mer frequency, TF over GST control)	1.23 fold enrichment (6-mer frequency, TF over GST control)	1 fold enrichment (6-mer frequency, TF over GST control)	–	–
GTCCAT	1.22 fold enrichment (6-mer frequency, TF over GST control)	1.07 fold enrichment (6-mer frequency, TF over GST control)	–	1.1 fold enrichment (6-mer frequency, TF over GST control)	1.13 fold enrichment (6-mer frequency, TF over GST control)	1.08 fold enrichment (6-mer frequency, TF over GST control)	1.07 fold enrichment (6-mer frequency, TF over GST control)	1.03 fold enrichment (6-mer frequency, TF over GST control)	1.17 fold enrichment (6-mer frequency, TF over GST control)	1.17 fold enrichment (6-mer frequency, TF over GST control)	1.1 fold enrichment (6-mer frequency, TF over GST control)	1.18 fold enrichment (6-mer frequency, TF over GST control)	1.04 fold enrichment (6-mer frequency, TF over GST control)	1.11 fold enrichment (6-mer frequency, TF over GST control)	1.18 fold enrichment (6-mer frequency, TF over GST control)	1.14 fold enrichment (6-mer frequency, TF over GST control)	1.2 fold enrichment (6-mer frequency, TF over GST control)

From PMC7862700, “An all-to-all approach to the identification of sequence-specific readers for epigenetic DNA modifications on cytosine”
